# Sampled rows, rich in hits. Any-hit rate of the full collection: about 2.7%.
# GLP1R ag – GLP-1 receptor (human) agonism | P43220 | HEK293 GLP-1R CRE-luciferase, luminescence, 4-6 h; cells express a hypersensitive GLP-1R form | Potency, µM (series often up to 45.6 µM), hits mostly activators | 380,000 compounds, 0.007% hits
# HEK293 tox – cytotoxicity counter-screen for GLP-1 receptor inverse agonists; HEK293 cAMP-luciferase reporter cells, luminescence, 24 h; Potency, µM (titrated, usually from 38.3 µM), usual class: inhibitors; 410,000 compounds, 0.13% hits; AID 624418;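 note: loss of luciferase light is scored as toxicity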
#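 MLSMR compounds, 24 hr on cells at 37 deg C/5% CO2; luminescence after luciferase reagent (12 min RT). Inhibition counted as the undesired cytotoxic outcome.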
# TrxR1 substrate – is turned over as a substrate by rat TrxR1. AID 588456. O89049. 390,000 compounds, 0.01% hits. purified TrxR1 substrate turnover, NADPH consumption readout. Potency, µM (highest dose often 114 µM); note: nearly all actives have a fitted effect of over 50% in size
# Target sequence (O89049 whole entry, looked up): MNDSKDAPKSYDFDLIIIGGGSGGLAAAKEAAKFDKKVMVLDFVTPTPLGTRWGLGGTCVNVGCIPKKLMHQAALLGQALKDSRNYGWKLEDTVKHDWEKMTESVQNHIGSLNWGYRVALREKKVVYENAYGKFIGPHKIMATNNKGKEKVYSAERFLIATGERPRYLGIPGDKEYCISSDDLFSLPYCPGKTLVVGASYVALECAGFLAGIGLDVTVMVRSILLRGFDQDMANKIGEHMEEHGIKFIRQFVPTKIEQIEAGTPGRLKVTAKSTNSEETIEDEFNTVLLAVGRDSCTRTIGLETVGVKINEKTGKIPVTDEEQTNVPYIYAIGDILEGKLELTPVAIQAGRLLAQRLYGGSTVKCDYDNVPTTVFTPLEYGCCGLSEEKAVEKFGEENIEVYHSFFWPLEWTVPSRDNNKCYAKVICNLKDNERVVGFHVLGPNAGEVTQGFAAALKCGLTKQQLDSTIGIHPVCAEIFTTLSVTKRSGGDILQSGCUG
#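 Rat TrxR1, dispensed at 90 nM, was prereduced with 400 uM NADPH (final) for 5 min at ~22 deg C, then incubated with compound 15 min before 400 uM selenite. A first-read NADPH fluorescence drop versus no-compound background flagged substrates.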
# GLP-1R inv ag – inverse agonists of human GLP-1 receptor | Potency, µM (highest dose often 38.3 µM), hits mostly inhibitors | AID 624417 | HEK293 GLP-1R CRE-luciferase, luminescence, 24 h; GLP-1R form is constitutively active | P43220 | 410,000 compounds, 1.6% hits; note: nearly all actives have a fitted effect of over 55% in size
#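 Cells are plated, allowed 12 hours at 37 deg C, then treated with compounds for 24 hr before luciferase detection reagent is added and luminescence is read after 12 min at room temperature. The HEK293 line carries constitutively active GLP-1R with a cAMP-responsive reporter.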
# rTrxR1 inhibitor – rat TrxR1 inhibition; recombinant rTrxR1, NADPH fluorescence consumption, selenite substrate; Potency, µM (highest dose often 114 µM), hits mostly inhibitors; 390,000 compounds, 1% hits; note: nearly all actives have a fitted effect of over 65% in size
#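 Rat TrxR1 (90 nM in the dispensed reagent) was pre-reduced with 400 uM NADPH for 5 min at room temperature, then incubated with compound for 15 min. After 400 uM selenite was added, NADPH fluorescence (Ex 340/Em 450 nm) was followed for 8 min.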
# IDH1 R132H inh – blocks human mutant IDH1 R132H enzyme; IDH1-R132H enzyme, NADPH consumption, diaphorase/resazurin fluorescence; Potency, µM (highest dose often 76.6 µM), actives largely listed as inhibitors; 390,000 compounds, 0.093% hits; note: nearly all actives have a fitted effect of over 65% in size
#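 IDH1-R132H (0.5 ug/mL dispensed) in pH 7.5 Tris buffer was preincubated 30 min with compound, then given a substrate mix of 0.016 mM NADPH and 2 mM alpha-KG for 80 min at room temperature; remaining NADPH was read by diaphorase/resazurin fluorescence.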
# Numbers stand for hits; - = inactive; ? = inconclusive; . = no result given; [ ] = dose if it differs, or a comment. Calls come from the whole dose curve; as a rule, active = well fitted curve in the direction sought with a large enough effect; inconclusive = small, poorly fitted or top-dose-only effect, or another doubt; inactive = no such curve, though single readings can be large; an effect the other way counts as inactive or inconclusive.
SMILES,GLP1R ag,HEK293 tox,TrxR1 substrate,GLP-1R inv ag,rTrxR1 inhibitor,IDH1 R132H inh
O=C(O)c1ccc2c3c(ncnc13)-c1ccccc1C2=O,-,-,-,-,10µM,-
Cc1ccc2[nH]c3c(=O)n(CC(=O)N4CCN(C)CC4)ncc3c2c1,-,-,-,-,35µM,-
COc1ccc2c(c1)c(=O)c(S(=O)(=O)c1ccc(Cl)cc1)cn2Cc1cc(C)ccc1C,.,-,-,-,-,-
CCOc1cc(/C=N/O)ccc1OS(=O)(=O)c1ccc(C)cc1,-,-,-,?,-,-
O=C1CC(/C=C/c2ccncc2)=Nc2ccccc2N1,-,-,-,2.5µM,-,-
Cc1cccc(C(=O)OCC(=O)c2c(N)n(CC(C)C)c(=O)n(C)c2=O)c1O,-,-,-,10µM,-,-
Cc1nc(-n2nc(C)c(CCC(C)C)c2C)sc1C(=O)Nc1ccc(Br)cc1,.,-,-,-,-,-
CC(=O)N[C@@H]1C(O[C@H]2O[C@H](C(=O)O)C(O)[C@H](O)[C@H]2O)[C@H](O)[C@@H](CO)O[C@H]1O[C@@H]1C(C(=O)O)O[C@@H](O[C@H]2[C@H](O)[C@@H](CO)OC(O)[C@@H]2NC(C)=O)[C@H](O)[C@H]1O (stereo partly specified),-,.,.,.,.,.
C[C@@H]1CN(C2CCN(Cc3nc(C(c4ccccc4)c4ccccc4)no3)CC2)C[C@H](C)O1,-,-,-,?,-,-
O=C(/C=C/c1ccco1)N1CCN(c2ncccn2)CC1,-,-,-,-,40µM,-
Cc1ccc(NC(=O)c2ccco2)c(OCc2cc(=O)n3cc(C)sc3n2)c1,.,-,-,-,-,-
COc1cccc(C(NC(C)=O)c2nc(-c3cccc(C#N)c3)cs2)c1 (stereo unspecified),?,-,.,-,.,.
Fc1ccc(Oc2nc(-c3ccccn3)nc3ccccc23)cc1,-,?,-,2.8µM,-,-
O=C(CCCN1C(=O)/C(=C\c2ccccc2)SC1=S)Nc1ccc(O)cc1,-,10µM,-,?,-,-
Cc1ccc(C(=O)N/C(=C\c2ccc(-c3ccccc3[N+](=O)[O-])o2)C(=O)NCCCN2CCOCC2)cc1,-,-,-,?,39.8µM,-
CC(=O)c1ccc2c(c1)C1C=CCC1C(C(=O)O)N2 (stereo unspecified),-,-,-,-,?,-
CCCN(CCC)CCCNC(=S)Nc1ccc2nc(N3CCCC3)cc(C)c2c1,-,-,-,?,-,-
CCOC(=O)C1CCC(CN(Cc2ccc(OC)cc2)S(=O)(=O)c2ccc(F)c(C(=O)Nc3cc(Cl)ccc3OC)c2)CC1 (stereo unspecified),.,-,-,?,-,-
Cc1cc(C)cc(NS(=O)(=O)c2ccc(-c3cc(C)no3)cc2)c1,.,-,-,3.55µM,-,-
O=C(CSc1cccc[n+]1[O-])c1ccccc1Br,-,0.79µM,-[0.457 µM],?,-,-
COc1cccc(NC(=O)CCc2c(C)nc3ncnn3c2C)c1,-,-,-,-,-,-
OC[C@@H]1CN(Cc2ccc(-c3ccccc3)cc2)C[C@H](n2cnc3c(NCc4ccco4)ncnc32)O1,-,-,.,?,.,.
CC(=O)Nc1cc(OC(C)=O)c2nonc2c1OC(C)=O,-,-,?,-,-,-
NC(=O)c1cccc(-c2cnc(N)c(C(=O)c3cccnc3)n2)c1,-,-,-,3.5µM,-,-
COCCN=c1scc(-c2ccccc2)n1/N=C/c1c[nH]c2ccccc12,-,-,-,4µM,-,-
SMILES,GLP1R ag,HEK293 tox,TrxR1 substrate,GLP-1R inv ag,rTrxR1 inhibitor,IDH1 R132H inh
CC(=O)c1ccc(C2CC34CN(Cc5cccc(Cl)c5)S(=O)(=O)C3CC2O4)cc1 (stereo unspecified),.,.,-,.,-,.
CC(C)COc1ccc(C(=O)N(CC(=O)Nc2ccccc2C(F)(F)F)Cc2ccco2)cc1,-,?,-,4.47µM,-,-
C[C@H]1CN([C@@H](C)CO)C(=O)Cc2cc(NC(=O)CCC(F)(F)F)ccc2O[C@H]1CN(C)Cc1ccc(-c2ccccc2)cc1,-,-,-,4.5µM,-,-
Cc1ccc(S(=O)(=O)N2CCN(Cc3ccccc3)CC2)c(C)c1NS(C)(=O)=O,.,-,-,-,-,-
CCN1C(=O)c2ccccc2Sc2ccc(C(=O)NCCCN3CCCCC3)cc21,-,-,-,13µM,-,-
COc1cc2c(cc1NC(=O)C(c1ccccc1)c1ccccc1)CCCC2,-,-,-,2.8µM,-,-
CCOC(=O)c1c(C)oc2c1c1c(c3ccccc32)OCN(Cc2cccnc2)C1,-,-,-,-,1.4µM,-
CCC(C)NC(=O)c1ccc2c(c1)N(Cc1ccccc1)C(=O)c1ccccc1S2(=O)=O (stereo unspecified),.,-,-,-,-,.
CC1CCc2c(nc3sc4c(c3c2N)CCCC4)C1 (stereo unspecified),-,?,-,5.6µM,-,-
COc1cc(/C=N\NC(=O)CC#N)ccc1OC/C=C/c1ccccc1,-,-,-,13µM,-,-
Cc1ccc2c(c1)cc(C(=O)Nc1ccc(F)cc1F)n2C,.,-,-,-,-,-
COc1ccccc1NC(=O)Cn1c(=O)c(CNc2ccc(C)cc2)cc2cc3c(cc21)OCCO3,-,-,-,-,-,-
COc1cc2c(NC3CCN(C)CC3)nc(N3CCCN(C)CC3)nc2cc1OCCCCCN(C)C,.,.,-,.,?,.
CCN1CCN(c2ccc(Nc3ccnc4ccccc34)cc2)CC1,-,-,-,3.5µM,-,-
Cc1ccccc1OCC(=O)N(Cc1ccc(N(C)C)cc1)CC1CCCO1 (stereo unspecified),.,-,-,?,-,-
O=C(NCC(=O)N(c1ccc(F)cc1)C(C(=O)NC1CCCCC1)c1cccnc1)c1ccco1 (stereo unspecified),-,-,-,-,-,-
COc1ccc(-c2cc(NC=O)c3ncc(-c4cccc(OC)c4)n3c2)cc1,-,?,.,?,.,.
COc1ccccc1N1CCN(Cc2cc(COC(C)C)c3cccnc3c2O)CC1,.,?,-,?,-,-
Cc1cc(C)nc(-n2nc(C)cc2NC(=O)CN2CCC(C)CC2)n1,-,5µM,-,?,-,-
O/N=C(/CBr)c1ccc2ccccc2c1,.,.,-[0.0914 µM],.,25µM,.
Cc1oc2c(c1C(=O)c1ccc(Cl)cc1)C(=O)C(=O)c1ccccc1-2,-,-,79µM,-,-,-
COc1ccc(CC(=O)Nc2nc(-c3ccc(F)c(F)c3)cs2)cc1,-,-,-,11µM,-,-
Cc1cc(C)nc(NC(=O)/C=C/c2ccccc2Cl)c1,-,-,-,?,-,-
CC1=C(C(=O)Nc2ccccc2)C(c2ccncc2)n2nc(SCc3ccccc3Cl)nc2N1 (stereo unspecified),-,-,-[2.29 µM],-,-,-
COCCOC(=O)C1=C(C)NC(C)=C(C(=O)OC/C=C/c2ccccc2)C1c1cccc([N+](=O)[O-])c1 (stereo unspecified),-,.,?,.,-,.

# Source: PubChem (National Center for Advancing Translational Sciences (NCATS))
